SMILES strings stand for the structures. Values joined by “and” are separate entries in the source; they are usually repeats but may differ in a detail not shown here. Identical values can stand only once. A structure can be active in one record and inactive in another. Active and inactive are the calls of the source. How the source made its calls: active means hit-call score of the fitted dose curve at least 0.9, where 1 is the maximum; inactive means score below 0.9.

Read-out in experiment [1]: Intercellular Adhesion Molecule 1 (ICAM1), ICAM1 (gene 3383)
As to the kind of experiment: BSK_hDFCGF_ICAM1: BioMAP Diversity Plus: hDFCGF Assay for Intercellular Adhesion Molecule 1 (ICAM1) Biomarker Activity (AID 2284287). Conditions: primary human foreskin fibroblasts. In outline:
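ICAM-1 ELISA readout 24 h after dosing, DMSO as baseline, in human dermal foreskin fibroblast cultures. Cytotoxicity checked in parallel wells by SRB staining (0.1% SRB, 10% TCA fixation, 560 nm).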

Read-out in another experiment: CD40, CD40 (gene 958)
As to the kind of experiment: BSK_IMphg_CD40: BioMAP Diversity Plus: IMphg Assay for CD40 Biomarker Activity (AID 2284288). Conditions: primary human endothelial cells with macrophages. In outline: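 ELISA read-out of cell-surface CD40 at 24 h in human venular endothelial cell/macrophage co-cultures. Activity fitted in the positive direction against DMSO; parallel SRB staining (560 nm) gauges overt cytotoxicity.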

Read-out in experiment [2]: TIMP metallopeptidase inhibitor 2 (TIMP2), TIMP2 (gene 7077)
The experiment in a line: BSK_hDFCGF_TIMP2: BioMAP Diversity Plus: hDFCGF Assay for TIMP metallopeptidase inhibitor 2 (TIMP2) Biomarker Activity (AID 2284289). Conditions: primary human foreskin fibroblasts. The method, boiled down:
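Primary human foreskin fibroblasts in the hDFCGF system, dosed for 24 h; TIMP-2 level measured by ELISA, fitted in the positive direction against DMSO; cytotoxicity checked in parallel by sulforhodamine B total protein staining.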

Read-out in experiment [3]: Interleukin-1 alpha (IL1a), IL1A (gene 3552)
The experiment in a line: BSK_IMphg_IL1a: BioMAP Diversity Plus: IMphg Assay for Interleukin-1 alpha (IL1a) Biomarker Activity (AID 2284290). Conditions: primary human endothelial cells with macrophages. The method, boiled down:
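IL-1α is quantified by ELISA at 24 h in the endothelial/macrophage IMphg co-culture, with gain of signal fitted relative to DMSO. Parallel SRB total-protein staining flags overt toxicity.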

Read-out in experiment [4]: E-selectin (Homo sapiens) (UniProt P16581)
The experiment in a line: BSK_IMphg_ESelectin: BioMAP Diversity Plus: IMphg Assay for Eselectin Biomarker Activity (AID 2284291). The following applies: primary human endothelial cells with macrophages. The method, boiled down: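 Analysed against DMSO baseline in the positive fitting direction, this endpoint is an ELISA read of E-selectin. It comes from human venular endothelial cells co-cultured with macrophages, sampled 24 h post-dose.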

Experiment [5] is described as follows: BSK_IMphg_SRB: Viability Assessment in the BioMAP Diversity Plus: IMphg Assay (AID 2284292).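 Further: measured one day after compound addition.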 The following applies: primary human endothelial cells with macrophages. The method, boiled down: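 SRB viability endpoint: cultures of human endothelial cells plus macrophages fixed with 10% TCA, stained with 0.1% SRB, read at 560 nm 24 h post-dosing. Only gain-of-signal fitted, relative to DMSO.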

Read-out in experiment [6]: Macrophage colony-stimulating factor (MCSF), CSF1 (gene 1435)
The experiment in a line: BSK_IMphg_MCSF: BioMAP Diversity Plus: IMphg Assay for Macrophage colony-stimulating factor (MCSF) Biomarker Activity (AID 2284293). The following applies: primary human endothelial cells with macrophages. The method, boiled down:
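M-CSF was measured by ELISA in human venular endothelial cell/macrophage co-cultures dosed for 24 hours. Sulforhodamine B staining of parallel cultures assessed cytotoxicity; data fitted against DMSO baseline.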

Read-out in experiment [7]: Interleukin-10 (IL10), IL10 (gene 3586)
As to the kind of experiment: BSK_IMphg_IL10: BioMAP Diversity Plus: IMphg Assay for Interleukin-10 (IL10) Biomarker Activity (AID 2284294). Conditions: primary human endothelial cells with macrophages. The method, boiled down:
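IL-10 read by ELISA after 24 h chemical exposure of primary human venular endothelial cell/macrophage cocultures, with DMSO as baseline. Parallel SRB staining (560 nm) gauged overt cytotoxicity.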

Experiment [8] is described as follows: BSK_IMphg_SRB.Mphg: Macrophage Viability Assessment in the BioMAP Diversity Plus: IMphg Assay (AID 2284295). Conditions: primary human endothelial cells with macrophages. In outline: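 Cytotoxicity read-out: parallel cultures fixed with 10% TCA, stained with 0.1% sulforhodamine B, read at 560 nm. System combines venular endothelium and macrophages; sampled 24 h post-dosing, fitted positively relative to DMSO control.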

Read-out in experiment [9]: Thrombomodulin, THBD (gene 7056)
The experiment in a line: BSK_LPS_Thrombomodulin: BioMAP Diversity Plus: LPS Assay for Thrombomodulin Biomarker Activity (AID 2284296). Conditions: primary human HUVEC with PBMC. In outline: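 Thrombomodulin on the surface of LPS-activated endothelial/PBMC co-cultures was quantified by ELISA at 24 hours post-dosing, with DMSO as baseline. Parallel SRB total-protein staining flagged overt cytotoxicity.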

Chain of E-selectin (Homo sapiens) (P16581 whole entry, looked up): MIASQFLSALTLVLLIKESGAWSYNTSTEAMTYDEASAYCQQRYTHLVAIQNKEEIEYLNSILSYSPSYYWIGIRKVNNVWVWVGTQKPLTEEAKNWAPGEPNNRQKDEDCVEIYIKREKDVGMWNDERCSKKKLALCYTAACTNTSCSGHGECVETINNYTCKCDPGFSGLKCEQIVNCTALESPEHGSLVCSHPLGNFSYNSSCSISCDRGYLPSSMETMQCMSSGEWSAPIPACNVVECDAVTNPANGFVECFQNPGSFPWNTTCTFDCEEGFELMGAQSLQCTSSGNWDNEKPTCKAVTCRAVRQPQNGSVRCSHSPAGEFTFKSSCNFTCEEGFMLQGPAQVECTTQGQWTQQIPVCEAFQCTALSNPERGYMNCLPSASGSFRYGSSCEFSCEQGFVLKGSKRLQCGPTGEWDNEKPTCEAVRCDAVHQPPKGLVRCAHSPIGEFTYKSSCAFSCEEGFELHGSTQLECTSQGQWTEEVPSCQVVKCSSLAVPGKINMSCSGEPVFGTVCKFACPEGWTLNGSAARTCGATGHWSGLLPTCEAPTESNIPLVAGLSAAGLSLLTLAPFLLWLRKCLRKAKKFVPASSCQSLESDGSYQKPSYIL

For `Cn1cnc([N+](=O)[O-])c1Sc1ncnc2nc[nH]c12`, the outcome in experiment [1] was “inactive”; with CD40, CD40 (gene 958) it was “inactive”; in experiment [2] it was “inactive”; in [3] it was “inactive”; in experiment [5], “inactive”; in [8], “inactive”. The outcome in experiment [9] was inactive. Also, the AC50 in the experiment with CD40, CD40 (gene 958) was 16.4 µM (active); in [4], 2.5 µM (active) and 9.29 µM (active); in experiment [6], 14.7 µM (active) and 8.87 µM (active); in [7], 12.6 µM (active).

By AC50 is commonly meant the midpoint of the concentration-response curve, whichever way the signal moves.
